Bioassay records (PubChem)
Compounds with a hit are over-represented: about 4.6% of the library has one in this group of screens.
tim10-1 inh – growth inhibitors of tim10-1 mutant yeast, primary screen, luminescence, uHTS; 330,000 compounds, 2.2% hits; S. cerevisiae tim10-1 ts strain growth, BacTiter-Glo, 24 h; inhibition, % at 20 µM;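 active = inhibition of at least 40%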;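 also: mutant grown at 25 °C; 0% = DMSO wells with yeast and 100% = wells holding no yeast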
TIM10 inh – growth inhibitors of isogenic TIM10 control yeast, primary screen, counter-screen for tim10-1 yeast inhibitor project, luminescence, uHTS. S. cerevisiae TIM10 strain growth, BacTiter-Glo luminescence, 24 h. 330,000 compounds, 1.4% hits. inhibition, % at 10 µM;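 active = inhibition of 40% or more at the single tested concentration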;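 also: wild-type TIM10 isogenic control strain grown at permissive 25 °C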
SKKanGAS inh – S. pyogenes SKKanGAS growth inhibitors in kanamycin, primary screen, streptokinase expression inhibitor project, SKKanGAS strain, BacTiter-Glo luminescence. 6 h. inhibition, % at 7.5 µM. 300,000 compounds, 1.3% hits. AID 1662, 2009;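 active = mean replicate score, as percent of positive control median, at least 50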;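 also: strain carries kanamycin resistance gene driven by streptokinase promoter and grows in 40 µg/ml kanamycin; loss of luminescence reflects streptokinase promoter inhibition or plain growth inhibition; 0% = median of DMSO wells and 100% = positive control at its reference dose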
tim23-1 inh – growth inhibitors of tim23-1 mutant yeast, primary screen, luminescence, uHTS | S. cerevisiae tim23-1 growth, BacTiter-Glo luminescence, 24 h | inhibition, % at 20 µM | 330,000 compounds, 1.3% hits;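 active = growth inhibition of the mutant yeast at or above 50%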;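 also: temperature-sensitive mutant grown at 25 °C; plate controls were DMSO-treated mutant yeast for no effect and medium wells lacking yeast for full effect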
NALP3 yeast inh – NALP3 inflammasome inhibitors in reconstituted yeast, primary screen, luminescence, uHTS. AID 2825, 2010. Yeast reconstituted NLRP3/ASC/caspase-1, beta-gal luminescence, 24 h. inhibition, % at 10 µM. 330,000 compounds, 0.39% hits;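 active = inhibition of 50% or more; inactive = inhibition below 50%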;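 also: plate controls were induced DMSO wells for no effect and uninduced yeast grown without galactose for full effect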
tim10-1 conf – growth inhibitors of tim10-1 mutant yeast, confirmation, single concentration, luminescence, S. cerevisiae | shares compounds with tim10-1 inh | S. cerevisiae tim10-1 ts strain growth, BacTiter-Glo, 24 h | inhibition, % at 20 µM | 7,400 compounds, 56% hits | AID 463213, 2010;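 active = inhibition of yeast growth at or above a set limit in either of two repeat tests at 20 µM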;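 also: tim10-1 mutant grown at permissive 25 °C to find synthetic lethal compounds; 0% = DMSO yeast wells and 100% = medium wells without yeast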
* marks the source's active call; other numbers are inactive results; . = no result given.

SMILES | tim10-1 inh | TIM10 inh | SKKanGAS inh | tim23-1 inh | NALP3 yeast inh | tim10-1 conf
CCN(CC)c1ncnc2c1sc1nc(C)cc(C)c12 | 43* | 9 | 5 | 24 | 20 | 19
Cc1cccc(C(=O)Nc2ccccc2C(=O)OCC(=O)Nc2ccc(C#N)cc2)c1 | 43* | 38 | 11 | 20 | 8 | 11
Cc1nc2ccc(NS(=O)(=O)c3ccc(C)c(C)c3)cc2s1 | 42* | 28 | 7 | 33 | 30 | 12
Cc1ccc(-c2nc3cc(C)ccc3o2)cc1 | 19 | 5 | -6 | 12 | 20 | .
OC(CNCC1CCCO1)Cn1c2ccc(Cl)cc2c2cc(Cl)ccc21 (configuration not stated) | 43* | -24 | 13 | -32 | 37 | 22
Cn1c(=O)oc2cc(S(=O)(=O)N3CCN(c4ccccc4F)CC3)ccc21 | -6 | 4 | -16 | 5 | 10 | .
Cn1c(=O)c2c(nc(CN3CCN(c4ccccc4)CC3)n2CCCc2ccccc2)n(C)c1=O | 43* | 17 | 9 | 27 | 11 | 8
Cc1ccc(C)c(CSc2nnc(-c3ccccn3)n2N)c1 | 44* | 22 | 7 | 30 | 22 | 30
COc1cc(/C=C2\SC(=S)NC2=O)ccc1OS(=O)(=O)c1ccccc1 | 43* | 26 | 23 | 23 | -18 | 33*
CC(=O)N1CCOc2ccc(S(=O)(=O)NCCc3cccc(C)c3)cc21 | 16 | -12 | -2 | 7 | 4 | .
Cc1cc(CN2CCN(CC(=O)Nc3cc(Cl)ccc3-n3cncn3)CC2)no1 | -12 | 5 | . | 7 | 18 | .
C/C(=N\NC(=O)c1nnn(-c2nonc2N)c1CN(C)c1ccccc1)c1ccccc1O | 62* | 25 | 50* | 26 | 21 | 3
Cc1ccc([N+](=O)[O-])cc1NC(=S)NC(=O)CC(C)(C)C | 43* | 23 | 6 | 41 | 18 | 26
CCCCc1ccc(C2C(C#N)=C(N)SC(N)=C2C#N)s1 | 50* | 12 | . | 33 | 14 | 34*
CC(=O)Nc1ccc(NC(=O)C2CCCCN2S(=O)(=O)c2ccc(C(C)(C)C)cc2)cc1 (configuration not stated) | 20 | 1 | 5 | 32 | -10 | .
Cc1cc(C)n(CCC(=O)Nc2ccc(-c3ccno3)cc2)n1 | -6 | -5 | 8 | 7 | 19 | .
CC(=O)Oc1ccc2c(=O)c(-c3ccccc3)coc2c1 | 42* | 22 | 6 | 35 | 30 | 32*
CC(=O)c1c(C)[nH]c(C(=O)Nc2nc(-c3ccccc3)c(C)s2)c1C | 43* | 22 | 5 | 26 | 16 | 28
N#C/C(=C\c1cccc([N+](=O)[O-])c1)C(=O)Nc1cccnc1 | 26 | 1 | -2 | 28 | -4 | .
O=C(Oc1ccc(C(=S)N2CCCCC2)cc1)c1ccccc1F | 56* | 24 | -2 | 38 | 3 | 28
CCOc1ccc(NC(=O)CN(C)C(=O)COc2cccc3c2OC(C)(C)C3)cc1OCC | 2 | 4 | . | 11 | 14 | .
O=c1c2ccccc2nc2c3ccccc3c(NCCO)nn12 | 42* | 32 | 9 | 36 | 6 | 33*
COc1ccc(/C=C/C(=O)Nc2ccc(C)c(S(=O)(=O)N3CCOCC3)c2)cc1 | -20 | -3 | . | 16 | 0 | .
COc1cc(CNc2ccccc2Oc2cc(=O)n(C)c(=O)n2C)cc(OC)c1OC | 27 | 10 | -6 | 15 | 12 | .
COc1ccc(NC(=O)CSCc2cc(=O)n3c(C)csc3n2)cc1 | 5 | -8 | -2 | 8 | 8 | .
SMILES | tim10-1 inh | TIM10 inh | SKKanGAS inh | tim23-1 inh | NALP3 yeast inh | tim10-1 conf
CCCCc1ccc(NC(=S)NCC2CCCO2)cc1 (configuration not stated) | 45* | 34 | -2 | 26 | 24 | 34*
O=C(COC(=O)c1ccc(F)c(S(=O)(=O)N2CCOCC2)c1)NCCc1ccc(F)cc1 | 3 | 3 | . | -4 | 5 | .
CCSc1ccc2c(c1)N(CCCN1CCN(C)CC1)c1ccccc1S2 | 42* | 17 | . | 24 | 26 | 31*
CCc1ccc(/C=C2/C(=O)N(C)C(=S)N2CC(=O)OC)s1 | 43* | 39 | -11 | 46 | 8 | 44*
CC1Cc2cc(S(=O)(=O)N3CCCC(C(=O)N4CCCCC4)C3)ccc2N1C(=O)C1CC1 (configuration not stated) | 43* | -6 | -7 | 27 | -1 | -27
Nc1ccc(S(=O)(=O)NC2(C(F)(F)F)NC(=O)N(c3ccccc3F)C2=O)cc1 (configuration not stated) | 3 | -10 | 1 | 10 | 16 | .
FC(F)(F)c1ccc(/C=N/NC(=S)NC2CCCCC2)cc1 | 31 | -5 | -2 | -34 | 2 | .
CC(C)(C)c1ccccc1NC(=S)NC1CCCC1 | 32 | 23 | -1 | 39 | 39 | .
S=c1[nH]nc(COc2ccccc2)n1/N=C/c1cccc(Br)c1 | 45* | 24 | 7 | 21 | 17 | 20
Cc1nn2c(c1-c1ccc(Cl)cc1)N=C(c1ccco1)CC2c1ccccc1 (configuration not stated) | 42* | 39 | 18 | 38 | 4 | 34*
CCOC(=O)C1CCN(S(=O)(=O)c2ccc(OC)c(Cl)c2Cl)CC1 | 40* | 23 | 8 | 14 | 10 | 5
CC(C)n1cc(C(=O)N2CCCC(N3CCN(c4cccc(Cl)c4)CC3)C2)cn1 (configuration not stated) | 21 | 10 | 8 | 19 | -3 | .
CSc1ccc(S(=O)(=O)N2CCC(C(=O)N3CCc4ccccc4C3)CC2)cc1 | 43* | 10 | -3 | 30 | 15 | 28
C=CCSc1nc(O)c(CC)c(=O)n1C(C)CC (configuration not stated) | 22 | 16 | 4 | 26 | -10 | .
CCSc1ccccc1C(=O)N1CCCC1 | 0 | 11 | -11 | 1 | 6 | .
CC(C)Cn1c(CCC(N)=O)nnc1SC(C)C(=O)Nc1ccc2c(c1)OCO2 (configuration not stated) | 15 | 1 | . | 21 | 6 | .
CCc1ccccc1NC(=O)CNC(=O)c1cc(C2CC2)nc2c1cnn2C(C)C | 3 | -8 | . | 30 | 6 | .
CCC(=O)NC(c1cccs1)c1cc([N+](=O)[O-])c2cccnc2c1O (configuration not stated) | 22 | 12 | 47 | 28 | 24 | .
CCOc1ccc([C@@H]2CC=C(C(=O)O)CN2S(=O)(=O)c2ccc(C)cc2)cc1 | 9 | 11 | . | 10 | 0 | .
Cc1cc(Cl)c(OCCCCNC(C)(C)C)c(Br)c1 | 12 | 2 | -1 | 12 | 12 | .
